Drawing on PubChem BioAssay (NCI), this text covers growth for 39 compounds.

Compounds without any hit were thinned out: in the full panel of roughly 83,000, 20% have a hit.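 The endpoint reported here, percent growth, reads 100 for growth as untreated, 0 for no net growth and -100 for all cells dead.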 Activity calls are given as the source filed them. Rule for the calls: active = growth percent below 10; inactive = the rest.

This experiment has as its system SF-268 CNS. The experiment in a line: NCI-60 one-dose screen, 48 h (100 = growth as untreated, 0 = no growth, -100 = all killed). The conditions noted are these: 10 µM unless noted.
Regarding `NCCNc1nc2ccccc2c2c(=O)c3cc(F)cc(Cl)c3sc12`, the growth was -42.4% (active).

Consider `C=C1C(=O)O[C@H]2[C@H]1CC/C(COC(=O)/C=C\C(=O)O)=C\CC[C@@]1(C)O[C@@H]21`, for which the growth was 100% (inactive).

Regarding `COc1ccccc1C(=O)/C=C/c1ccccc1`, the growth is 80% (inactive).

On to `Cn1cc([C@@H]2Nc3ccc4[nH]ncc4c3[C@H]3[C@H]4CCC(C4)[C@H]32)c(C(F)(F)F)n1`, for which the growth was 53% (inactive).

For `N#Cc1c(N)nc2c(c1N)C(c1ccc(F)cc1)c1ccc(N)cc1O2` (centres undefined), the growth is 105% (inactive).

As to `O=C(CN1C=NC2C(N3CCOCC3)=NC=NC21)c1ccc(Br)cc1` (centres undefined), the growth is 98.9% (inactive).

Consider `CCCCN1CCN(c2ccc3nc(-c4ccc5nc(-c6ccc(OCC)cc6)[nH]c5c4)[nH]c3c2)CC1`, for which the growth was 77.1% (inactive).

Regarding `CCN(CCO)CCNc1ccc(C)c2sc3cc(Cl)ccc3c(=O)c12`, the growth was 44.6% (inactive).

On to `Cc1nn(-c2nc3ccccc3[nH]2)c2c1C(c1ccc(OCC(N)=O)cc1)CC(=O)N2` (centres undefined), for which the growth was 96.4% (inactive).

With `COC(=O)/C(CCC=C(C)C)=C1\[C@@H](OC(C)=O)C[C@@]2(C)[C@H]1C[C@@H](O)[C@H]1[C@@]3(C)CC[C@H](NCCO)[C@@H](C)[C@@H]3CC[C@@]12C`, the growth is 104% (inactive).

`CCCc1c(C)c2sc(=O)[nH]c2[nH]c1=O`: the growth is 99.6% (inactive).

On to `O=C(/C=C/c1ccc(Cl)cc1)c1ccc(Nc2nc(NCCO)nc(Nc3ccc(Cl)cc3)n2)cc1`, for which the growth is 60.2% (inactive).

As to `COc1cccc2c(=O)c3c(sc12)c(NCCCNCCO)nc1ccccc13`, the growth is 48.2% (inactive).

As for `CCCCc1ccc(NS(=O)(=O)c2cc3c4c(c2)CCN4C(=O)CC3)cc1`, the growth was 5.78% (active).

Consider `O=C1/C(=C/c2ccc(O)cc2)COc2ccc(O)cc21`, for which the growth was 101% (inactive).

Consider `Cc1cc(Nc2ccc(OCc3ccccc3)cc2)nc2cc(O)ccc12`, for which the growth is 79.8% (inactive).

As for `O=C(c1nc2ccccc2[nH]1)C1[C@@H](c2cccc(O)c2)C2CC3CCCCC3N2[C@@]12C(=O)Nc1cc(Cl)ccc12` (some centres undefined), the growth is 49.5% (inactive).

As to `O=c1oc2ccc(Br)cc2c(=O)n1-c1ccc(Br)cc1F`, the growth is 12% (inactive).

As to `O=C(/C=C/c1ccc(C(F)(F)F)cc1)c1ccc(Nc2nc(NCCO)nc(N3CCOCC3)n2)cc1`, the growth is 36% (inactive).

Take `C#CCn1cc(C=C2C(=O)N(C)C(=O)N(C)C2=O)c2cc(Cl)ccc21`: the growth was 96.8% (inactive).

Turning to `COc1ccc(/C=C2/SC(=O)N(CC(=O)N3CCN(c4cc5c(cc4F)c(=O)c(C(=O)O)cn5C4CC4)CC3)C2=O)cc1`, the growth is 101% (inactive).

Take `CCOC(=O)C1=C(C)N=c2s/c(=C\c3ccccc3O)c(=O)n2C1c1ccc(OC)c2ccccc12` (centres undefined): the growth is 37.6% (inactive).

With `Nc1ccc(-c2ccc(-c3ccccc3N)c3[nH]c4ccccc4c23)cc1`, the growth was 39.5% (inactive).

`CCOC(=O)c1c2c(n3cccc(Cl)c13)C(=O)c1ncccc1C2=O`: the growth was 41.1% (inactive).

With `O=C(Nc1ccc(C23CC4CC(CC(c5ccccc5)(C4)C2)C3)cc1)c1cccs1`, the growth is 103% (inactive).

Consider `Cc1ccc2sc3c(NCCCNCCO)nc4ccccc4c3c(=O)c2c1`, for which the growth is 47.7% (inactive).

Consider `COc1ccccc1N1CCN(C(CNS(=O)(=O)c2ccc(Cl)cc2)c2cccnc2)CC1` (centres undefined), for which the growth was 90.8% (inactive).

`CCn1c(-c2nonc2Nc2ccc(OC)cc2)nc2ccccc21`: the growth was 110% (inactive).

`O=C(Nc1ccc(N2CCNCC2)cn1)c1[nH]ncc1Nc1ncnc2sc3c(c12)CCC3`: the growth is 37.8% (inactive).

For the compound `O=C(/C=C/c1cccc(Cl)c1)OCc1ccc2cc1OCC#C/C=C\C#CCO2`, the growth is 106% (inactive).

For the compound `C[n+]1c2ccccc2nc2ccc(NCCO)cc21`, the growth is 63.7% (inactive).

For the compound `Nc1nc2c(ncn2[C@@H]2O[C@H](CS)[C@@H](O)[C@H]2O)c(=O)[nH]1`, the growth was 99.7% (inactive).

In the case of `Cn1c(C(=O)c2cccc3ccccc23)nc2ccccc21`, the growth is 2.01% (active).

As to `CC/C(=C(\CC)c1ccc(OCC[N+](C)(C)C)cc1)c1ccc(OC)cc1`, the growth was 61.2% (inactive).

Take `O=C(Nc1ccc(F)cc1F)c1cc(I)ccc1O`: the growth is 16.1% (inactive).

On to `CC(C)Cn1c2c(c(=S)[nH]c1=O)CCC2`, for which the growth is 98.6% (inactive).

Regarding `CNCCNc1nc2ccccc2c2c(=O)c3cccc(C)c3sc12`, the growth is 53.7% (inactive).

Consider `COC(=O)c1c2c(c(C)[n+]([O-])c1C)C(=O)C(NCc1ccc(F)c(F)c1)=CC2=O`, for which the growth is 12% (inactive).

Consider `O=C(Cn1cc(COc2ncnc3c2cnn3-c2ccccc2)nn1)Nc1ccccn1`, for which the growth was 92.9% (inactive).
